Data as given in PubChem BioAssay (Tox21).
Values joined by “and” are separate entries in the source; they are usually repeats but may differ in a detail not shown here. Equal values may be shown once. Records with an inconclusive call do not appear. Where a call stands in place of a potency, no number is given. Some structures have more than one record in an assay (separate samples or runs), and their calls can disagree. Active and inactive are the calls of the source. The call rests on the fitted dose curve.
Potency means the concentration at half of the fitted maximal effect.

Assay: qHTS assay for small molecule agonists of the p53 signaling pathway - cell viability (AID 651633); further: nearly all actives have a fitted effect of over 30% in size;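 on activity change, negative = cytotoxicity: p53RE-bla HCT reporter cells with a stable beta-lactamase p53 reporter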
Details: p53RE-bla HCT-116 viability, ATP luminescence, 16 h; series mostly up to 83.3 µM; activity change, negative = cytotoxicity: at the top concentration
Outline: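 p53RE-bla cells, seeded at 4,000 per well and rested 5 h at 37 C/5% CO2, received compounds in DMSO for 16 h at 37 C. CellTiter-Glo was then added, and luminescence was read after 30 min at room temperature to gauge cytotoxicity.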
For `O=C(O)CCl`, the Potency was “inactive”. For `Cc1cc(Cl)ccc1N`, the Potency was “inactive”. With `Nc1ccc(Cl)cc1` the Potency was “inactive”. For `CCCCn1cc[n+](C)c1C`, the Potency was “inactive”. In the case of `CCC[N+]1(C)CCCC1`, the Potency is reported as “inactive”. In the case of `CCCCCCCCCCn1cc[n+](C)c1`, the “activity change, negative = cytotoxicity” value is reported as 10.1% [at 95.3 µM] (inactive). For `C[N+](C)(C)Cc1ccccc1`, the Potency was “inactive”. With `COP(=O)(OC)OC=C(Cl)Cl` the Potency was “inactive”. With `CCCC[n+]1ccc(C)cc1` the Potency was “inactive”. With `CCCCCC[n+]1ccccc1` the Potency was “inactive”. For `CC(=O)O`, the Potency was “inactive”. With `CCn1cc[n+](C)c1C` the Potency was “inactive”. For `CCCCCCCCn1cc[n+](C)c1`, the Potency was “inactive”. In the case of `CC[N+](CC)(CC)CC`, the Potency is reported as “inactive”. With `CCCC[n+]1ccccc1` the Potency was “inactive”. With `CCC[N+]1(C)CCCCC1` the Potency was “inactive”. For `CCCCCCCCCCCC(=O)O`, the Potency was “inactive”. With `C=CCOC(Cn1ccnc1)c1ccc(Cl)cc1Cl` (stereo not drawn) the Potency was “inactive”. With `COc1ccccc1N` the Potency was “inactive”. For `CCCCCCCCCCCCCC[P+](CCCCCC)(CCCCCC)CCCCCC`, the Potency was 15.4 µM (active) and 19.5 µM (active) and inactive. In the case of `CCCC[N+]1(C)CCCCC1`, the Potency is reported as “inactive”.

Assay: qHTS assay for small molecules that induce genotoxicity in human embryonic kidney cells expressing luciferase-tagged ATAD5 - cell viability (AID 651634); further: nearly all actives have a fitted effect of over 25% in size
Details: HEK293T ATAD5-luc cells viability, CellTiter-Fluor, 15.5 h; series mostly up to 83.3 µM; activity, negative = cytotoxicity: at the top concentration
Outline: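 15.5 hr compound or vehicle exposure of HEK293T cells expressing luciferase-tagged ATAD5 at 37C; live-cell protease activity is read by fluorescence after 30 min of CellTiter-Fluor.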
With `Oc1cccc2cccnc12` the Potency was “inactive”. For `O=C(O)CCl`, the Potency was “inactive”. For `O=C(O)c1ccccc1O`, the Potency was “inactive”. With `Cc1cc(Cl)ccc1N` the Potency was “inactive”. With `O=c1nc(O)n(Cl)c(=O)n1Cl` the Potency was “inactive”. With `Nc1ccc(Cl)cc1` the Potency was “inactive”. In the case of `O=[N+]([O-])O`, the Potency is reported as “inactive”. With `CCCCn1cc[n+](C)c1C` the Potency was “inactive”. In the case of `CCC[N+]1(C)CCCC1`, the Potency is reported as “inactive”. In the case of `CCCCCCCCCCn1cc[n+](C)c1`, the Potency is reported as “inactive”. In the case of `CN(C)[C@@H]1C(=O)C(C(N)=O)=C(O)[C@@]2(O)C(=O)C3=C(O)c4c(O)cccc4[C@@](C)(O)[C@H]3[C@H](O)[C@@H]12`, the Potency is reported as “inactive”. With `O=c1[nH]c(=O)n(Cl)c(=O)n1Cl` the Potency was “inactive”. For `CC(Cl)(Cl)C(=O)O`, the Potency was “inactive”. With `C[N+](C)(C)Cc1ccccc1` the Potency was “inactive”. For `COP(=O)(OC)OC=C(Cl)Cl`, the Potency was “inactive”. With `CCCC[n+]1ccc(C)cc1` the Potency was “inactive”. In the case of `CCCCCC[n+]1ccccc1`, the Potency is reported as “inactive”. For `CC(=O)O`, the Potency was “inactive”. With `CCn1cc[n+](C)c1C` the Potency was “inactive”. For `CCCCn1cc[n+](C)c1`, the Potency was “inactive”. In the case of `O=S(=O)(O)O`, the Potency is reported as “inactive”. In the case of `CCCCCCCCn1cc[n+](C)c1`, the Potency is reported as “inactive”. For `CCCn1cc[n+](C)c1`, the Potency was “inactive”. With `CC[N+](CC)(CC)CC` the Potency was “inactive”. In the case of `CCCC[n+]1ccccc1`, the Potency is reported as “inactive”. With `CCC[N+]1(C)CCCCC1` the Potency was “inactive”. With `CCCCCCCCCCCC(=O)O` the Potency was “inactive”. In the case of `C=CCOC(Cn1ccnc1)c1ccc(Cl)cc1Cl` (stereo not drawn), the Potency is reported as “inactive”. In the case of `CCCCCCCCCCCCOS(=O)(=O)O`, the Potency is reported as “inactive”. In the case of `COc1ccccc1N`, the Potency is reported as “inactive”. For `CCCCCCCCCCCCCC[P+](CCCCCC)(CCCCCC)CCCCCC`, the Potency was 27.4 µM (active) and 24.5 µM (active). In the case of `CCCC[N+]1(C)CCCCC1`, the Potency is reported as “inactive”.
